# Measurements reported in PubChem BioAssay (NCI).
# This is part of a sample that, as a whole, favours compounds with a hit. Of some 83,000 tested, about 20% had one in any assay.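 Percent growth is the endpoint: 0 to 100 indicates growth inhibition (40 means 60% inhibition), 0 means no net growth, and negative values indicate cell death.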 A number with no mark means an inactive call. Calls of active or inactive are those of the source. The calls were made as follows: active = growth percent below 10; inactive = the rest.
# Legend:
# Experiment in all cases: NCI-60 one-dose screen, 48 h (100 = growth as untreated, 0 = no growth, -100 = all killed)
# Settings in all cases: 10 µM unless noted
# [1] = test system: HT29 colon
# [2] = test system: SNB-75 CNS
# [3] = test system: SNB-19 CNS
# [4] = test system: U251 CNS
# [5] = test system: PC-3 prostate
# [6] = test system: SK-MEL-5 melanoma
# [7] = test system: UACC-62 melanoma
# [8] = test system: LOX IMVI melanoma
# [9] = test system: SK-MEL-28 melanoma
Structure (SMILES),growth [1],growth [2],growth [3] [%],growth [4] [%],growth [5] [%],growth [6],growth [7],growth [8],growth [9]
COc1ccc(/C=N/Nc2cc(=O)[nH]c3ccc(C)cc23)cc1,94.7%,108%,95.2,97.1,79.1,69%,89.4%,91.5%,101%
COc1ccc2c(c1)/C(=C/c1sc(=S)n(Cc3ccco3)c1O)C=N2,15.8%,1.19% (active),44.5,37,61.6,52.2%,38.9%,35.9%,47.4%
O=c1ccc(N=Nc2ccc([N+](=O)[O-])cc2)ccc1O,25.9%,30.7%,19,17.4,34.2,9.1% (active),15.2%,3.95% (active),41.1%
COc1cc(/C=C/C(=O)/C=C/c2cc(OC)c3c(c2OC)OCO3)c(OC)c2c1OCO2,68.5%,33.4%,55.4,11.5,41,45.1%,25.5%,32.9%,55.6%
CCCCCCCCCCCCCCCCCCOc1ccccc1CC(=O)OCC[N+](CC)(CC)CC,13.1%,22.5%,11.4,14.4,18.3,-3.62% (active),21.4%,-57.6% (active),31.5%
O=C(/C=C/c1ccc([N+](=O)[O-])o1)NNC(=O)c1cc2ccccc2cc1O,7.4% (active),45.7%,33.5,17.5,38.4,-86.9% (active),-99.1% (active),-10.5% (active),-46.1% (active)
COc1ccccc1/C=C1\Oc2cc(OCCN3CCC(Cc4ccccc4)CC3)ccc2C1=O,31.2%,83.6%,90.8,78.2,81.8,90.9%,92.1%,70.7%,87.5%
Cc1ccc(C(CC(=O)O)c2c(C)[nH][nH]c2=O)cc1 (stereo not given),113%,92.9%,98.5,96.4,105,102%,96.1%,95.5%,110%
CCN1C(=O)N(CC)C2Nn3c(s/c(=C4\C(=O)N(CC(C)C)c5ccccc54)c3=O)=NC21 (stereo not given),86.4%,14.1%,54.7,36.3,38.1,39.9%,45.3%,54.2%,66%
N#Cc1c(-c2ccc(Cl)cc2)nc(NCCO)[nH]c1=O,106%,81%,102,98.7,92.4,107%,84.4%,97.3%,112%
